In PubChem BioAssay (NCI):
This is part of a sample that, as a whole, favours compounds with a hit. Of some 83,000 tested, about 20% had one in any assay.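 Testing used 96-well plates and a 48-hour single-concentration exposure. Example: -40 means 40% of the starting cells died.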 Values without a mark were called inactive. Active and inactive are the calls of the source. How the source made its calls: active means growth percent below 10; inactive means the rest.

Each molecule was assayed on SK-OV-3 ovarian (assay: NCI-60 one-dose screen, 48 h (100 = growth as untreated, 0 = no growth, -100 = all killed)). Conditions: 10 µM unless noted.
For `Cc1cc(S(=O)(=O)/N=C(\N)n2nc(C)c(C)c2C)c(SCc2ccccc2)cc1Cl`, the growth was 106%.
For `CS(=O)(=O)Nc1cncc(-c2ccc3ncnc(Nc4cncc(Cl)c4)c3c2)c1`, the growth was 81.8%.
Molecule `CC(C)(Sc1cc(C(C)(C)C)c(OC(=O)CCCC(=O)O)c(C(C)(C)C)c1)Sc1cc(C(C)(C)C)c(OC(=O)CCCC(=O)O)c(C(C)(C)C)c1` has a growth of 91.5%.
`COc1cc2c(c(OC)c1OC)CCC(c1cccc(NC(=O)c3ccc(Br)cc3)c1)O2` (stereo unspecified) gave a growth of 75%.
`COc1ccc(CNc2c3ccccc3nc3ccccc23)cc1` gave a growth of 53.8%.
With `N#CSc1c[nH]c2cccc(/C=C/C(=O)/C=C(/C=C/c3cccc4[nH]cc(SC#N)c34)OB(F)F)c12` the growth was 78.7%.
`CC1=NC2=Nn3c(c4cnn(-c5ccccc5)c4n/c3=N\N)NN2C(c2ccccc2)=C1` was tested, and the growth was 98%.
With `COc1ccc(\C=N/N=C(N)/C(N)=N\N=C/c2ccc(OC)cc2)cc1` the growth was 96.1%.
`NC(=O)c1cccc(-n2ccc3cc(NC(=O)c4ccc(N5CCOCC5)c(C(F)(F)F)c4)ccc32)n1` gave a growth of 43.3%.
`CN(C)CC(C)(C)C(=O)/C=C/c1ccccc1` was tested, and the growth was -20.1% [25 µM] (active).
`C=CCn1c(SCC(=O)Nc2ccc(C(=O)/C=C/c3ccc(Cl)cc3)cc2)nnc1-c1ccc(Br)cc1` showed a growth of 138%.
`Cc1cn(-c2cc(NC(=O)c3cccc(C#Cc4cccc5[nH]nc(N)c45)c3)cc(C(F)(F)F)c2)cn1` gave a growth of 99.4%.
With `Oc1c(I)cc(I)cc1CNCCN(Cc1ccccn1)Cc1ccccn1` the growth was -74.7% (active).
With `C=CC[Se]C(=O)Cc1c(C)n(C(=O)c2ccc(Cl)cc2)c2ccc(OC)cc12` the growth was -83% (active).
`CCC(=C(c1ccc(OCCN2CCCCC2)cc1)c1ccc(OCCN2CCCCC2)cc1)c1ccc(Cl)cc1` was tested, and the growth was -85.7% (active).
`Cc1ccc(/C=C2\COc3ccc(O)cc3C2=O)cc1` showed a growth of 126%.
Molecule `COc1cc2nc3cc([N+](=O)[O-])ccc3c(NCCNCC(C)O)c2cc1OC` (stereo unspecified) has a growth of 20.8%.
`O=C(Nc1ccc(Oc2cccc(F)c2)c(Cl)c1)c1cccnc1` showed a growth of 30%.
Work on `CCCc1c(OC(=O)c2ccccc2)nc2[nH]c(=O)sc2c1C` yielded a growth of 95.8%.
`CCCCCN1C(=O)/C(=c2\sc3n(c2=O)C2C(NN=3)N(CC)C(=O)N2CC)c2ccccc21` (stereo unspecified) showed a growth of 13.3%.
`CCOC(=O)c1cc(C)n(-c2ccc(C(=O)O)cc2)c1C` showed a growth of 92.8%.
For `O=C1NC(=O)C(Cc2ccc(OCc3ccc(-c4ccc(Cl)cc4Cl)cc3)cc2)S1` (stereo unspecified), the growth was 61.8%.
Work on `CC/C=C\C[C@H](O)C/C=C1/C(=O)C=C[C@@H]1C/C=C\CCCC(=O)N(C)C` yielded a growth of 21.8%.
For `NC(=O)CSc1oc(-c2ccccc2)nc1S(=O)(=O)c1ccc(Br)cc1`, the growth was 88.3%.
For `COc1cc(-c2nccc3[nH]c(-c4ccc5cc[nH]c5c4)nc23)cc(OC)c1OC`, the growth was 1.3% (active).
For `Cc1nc2sc(C(=O)Nc3cccc(Br)c3)c(N)c2cc1C(O)c1ccccc1` (stereo unspecified), the growth was 35.6%.
With `CC(C)c1ccc(Cc2cnc(NC(=O)c3cc(Br)cs3)s2)cc1` the growth was 28.6%.
`Cc1ccc(-c2nc([P+](c3ccccc3)(c3ccccc3)c3ccccc3)c(S(=O)(=O)c3ccc(C)cc3)o2)cc1` gave a growth of 64.8%.
`COC(CC(F)F)c1cn(S(=O)(=O)c2ccc(C)cc2)c2ccccc12` (stereo unspecified) was tested, and the growth was 18.1%.
`Cc1ccc(C[P+](c2ccccc2)(c2ccccc2)c2ccccc2)cc1` was tested, and the growth was 6.84% (active).
In the case of `CC1=C2[C@@H](CC1)[C@]1(C)O[C@@](C(C)C)(C[C@H]1OC(=O)[C@H](C)O)[C@H]2OC(=O)/C=C/c1ccccc1`, the growth was 83.5%.
With `Cc1c(-c2ccc(O)cc2)n(Cc2ccc(OCCN3CCCCCC3)cc2)c2ccc(O)cc12` the growth was 81.3%.
For `CCOC(=O)C(=O)C(C(=O)OCC)c1ccccc1` (stereo unspecified), the growth was 110%.
`CS(=O)(=O)c1ccc(-c2cnn3ccc(-c4cccc(S(=O)(=O)C5CC5)c4)nc23)cc1` showed a growth of 32.2%.
In the case of `Nc1n[nH]c2cccc(C#Cc3cccc(NC(=O)c4cc(F)cc(C(F)(F)F)c4)c3)c12`, the growth was 114%.
For `N#Cc1nc(-c2ccc(F)cc2)oc1S(=O)(=O)N1CCOCC1`, the growth was 99.4%.
